Unmarked numbers belong to inactive results. Results filed as inconclusive are left out. Where a call stands in place of a potency, no number is given. Calls of active or inactive are those of the source. Unless noted, the call rests on the fitted dose curve; in most records, active means well fitted curve in the direction sought with a large enough effect in the repeat runs; inconclusive means weak or mixed curves; inactive means no such curve, though single readings can be large; an effect the other way counts as inactive or inconclusive.
Legend:
[1] = qHTS assay to identify small molecule agonists of H2AX (AID 1224845; active means well fitted activation curve with a large enough effect in the signal ratio in the repeat runs, not every such curve was filed as active; the % refers to the signal ratio)
Outline: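 Wild-type CHO-K1 cells, plated overnight, exposed 3hr at 37C to 15 concentrations (0.76% DMSO final). Lysed, then HTRF anti-pH2AX (S139) cryptate and anti-H2AX-d2 antibodies, 24 hr room temperature; 665/620 nm emission read.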

[2] = qHTS assay to identify small molecule agonists of the hypoxia (HIF-1) signaling pathway (AID 1224846; active means well fitted activation curve with a large enough effect in the signal ratio in the repeat runs, not every such curve was filed as active; the % refers to the signal ratio)
Outline: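 Beta-lactamase FRET read-out (CCF4-AM substrate) from ME-180 cells carrying an HRE-driven bla reporter, after 17 hrs compound exposure at 37C/5% CO2. Cells were seeded at 2,000 per well in 0.5% dialyzed FBS medium and preincubated 5 hrs.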

[3] = qHTS assay to identify small molecule agonists of H2AX - cell viability counter screen (AID 1224847; calls by dose curve; further: nearly all actives have a fitted effect of over 30% in size; further: potency means the concentration at half of the fitted maximal effect)
Outline: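 For this counter screen, overnight-attached CHO-K1 cells received test compounds (15 concentrations, 0.76% DMSO final); 3 hr later at 37C, CellTiter-Glo reagent was added and luminescence recorded after 30 min at room temperature.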

[4] = qHTS assay to identify small molecule antagonists of the estrogen related receptor (ERR) signaling pathway from Tox21 library (AID 1224848); further: nearly all actives have a fitted effect of over 50% in size; further: potency means the concentration at half of the fitted maximal effect
Outline: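 Quantitative high-throughput format: ERR reporter cells (2,000/well) pre-incubated 6 h, treated 18 h at 37 C with compounds in DMSO alongside positive and negative controls, then read by ONE-Glo luminescence.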

[5] = qHTS assay to identify small molecule agonists of the estrogen related receptor (ERR) signaling pathway from Tox21 library (AID 1224849; calls by dose curve; further: nearly all actives have a fitted effect of over 15% in size); details: ERR reporter cell line, ONE-Glo luciferase, 18 h; at 92.4 µM (top of the series) unless noted
Outline: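 Luminescence readout (ONE-Glo, 30 min RT) after 18 h compound exposure at 37 C of NTP-supplied ERR reporter cells; cells were plated 6 h before compound addition by pin tool.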

[6] = A CellTox Green Cytotoxicity Assay to monitor cytotoxicity in HEK293 cells - 0 hour (AID 1224869); further: nearly all actives have a fitted effect of over 50% in size
Outline: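 Read-out: fluorescence of a cell-impermeant cyanine dye staining DNA of dead cells, proportional to cytotoxicity. HEK293, 600 cells/well with reagent, compound (23 nL DMSO) added after 5 h; reads at 0, 8, 16, 24, 32, 40 h.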

[7] = qHTS RealTime-Glo MT Cell Viability Assay in HepG2 cells - 40 hour (AID 1224870); further: nearly all actives have a fitted effect of over 50% in size
Outline: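 HepG2 cells (600/well) mixed with RealTime-Glo MT reagent, settled 5 h at 37 C/5% CO2 before compound addition. Nonlytic NanoLuc luminescence from viable-cell prosubstrate reduction read repeatedly during 40 h treatment at 37 C.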

[8] = qHTS assay to identify small molecule agonists of the hypoxia (HIF-1) signaling pathway - cell viability counter screen (AID 1224844; calls by dose curve; further: nearly all actives have a fitted effect of over 50% in size; further: potency means the concentration at half of the fitted maximal effect)
Outline: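 CellTiter-Glo luminescence read-out, 30 min RT, taken in the same wells as the beta-lactamase HRE reporter assay; HRE-bla ME-180 cells, 0.5% dialyzed FBS, 17 hr compound treatment at 37C, 5% CO2.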

[9] = qHTS RealTime-Glo MT Cell Viability Assay in HepG2 cells - 24 hour (AID 1224867); further: nearly all actives have a fitted effect of over 50% in size
Outline: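 Luminescence read-out: viable HepG2 cells reduce a prosubstrate to a NanoLuc substrate, giving a signal proportional to live cell number. Reads taken at 0, 8, 16, 24, 32 and 40 h of compound exposure at 37 C.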

[10] = qHTS RealTime-Glo MT Cell Viability Assay in HEK293 cells - 32 hour (AID 1224868); further: nearly all actives have a fitted effect of over 50% in size; further: potency means the concentration at half of the fitted maximal effect
Outline: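 Nonlytic real-time viability readout: viable cells convert prosubstrate to NanoLuc substrate, giving luminescence proportional to live cell number. HEK293, 600 cells/well, compound added after 5 h, continuous culture at 37 C.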

Structure (SMILES) | Potency [1] | outcome [2] | Potency [3] | Potency [4] | activity change, positive = activation [5] | Potency [6] | Potency [7] | Potency [8] | Potency [9] | Potency [10]
CCOC(=O)NC(=S)Nc1ccccc1NC(=S)NC(=O)OCC | inactive | inactive | inactive | inactive | 11.4% (active) | inactive | inactive | – | – | –
CCOP(=O)(N=C1SCCS1)OCC | – | – | inactive | – | – | inactive | inactive | inactive | inactive | inactive
CC(=O)CC(c1ccc(Cl)cc1)c1c(O)c2ccccc2oc1=O (stereo not given) | – | inactive | – | – | – | inactive | inactive | inactive | inactive | inactive
O=NN1CCN(N=O)CC1 | inactive | inactive | inactive | inactive | 3% | – | inactive | – | inactive | inactive
CCOP(=S)(OCC)SCSP(=S)(OCC)OCC | – | inactive | inactive | – | – | inactive | inactive | inactive | – | inactive
c1coc(-c2nc3ccccc3[nH]2)c1 | – | inactive | 80 µM (active) | – | – | inactive | inactive | inactive | – | –
O=C(Nc1ccccc1)c1ccccc1I | – | inactive | – | – | – | inactive | inactive | inactive | inactive | inactive
CCOC(=O)C1(c2ccccc2)CCN(CCc2ccc(N)cc2)CC1 | inactive | inactive | inactive | inactive | – | inactive | inactive | – | inactive | inactive
CN/C(=N\[N+](=O)[O-])NCC1CCOC1 (stereo not given) | – | – | inactive | – | – | – | inactive | inactive | inactive | inactive
CC(COc1ccc(Oc2ccccc2)cc1)Oc1ccccn1 (stereo not given) | – | – | – | inactive | – | inactive | inactive | inactive | – | –
CCC(=O)C(CCN(C)C)(c1ccccc1)c1ccccc1 | – | inactive | inactive | – | – | inactive | inactive | inactive | – | inactive
Cc1cc(C)c(C(=O)P(=O)(C(=O)c2c(C)cc(C)cc2C)c2ccccc2)c(C)c1 | inactive | inactive | inactive | inactive | – | inactive | inactive | – | inactive | inactive
N#CCNCC#N | inactive | inactive | inactive | inactive | 2.04% | – | inactive | – | inactive | inactive
OCCBr | – | – | inactive | – | – | inactive | inactive | inactive | inactive | inactive
O=[N+]([O-])c1cc(Cl)c(Cl)c(Cl)c1 | – | – | inactive | – | – | inactive | inactive | inactive | – | inactive
CNC(=O)Oc1ccc(N(C)C)c(C)c1 | inactive | inactive | inactive | inactive | – | – | inactive | – | – | inactive
CC(C)NCC(O)c1ccc(N)c(C#N)c1 (stereo not given) | – | inactive | inactive | – | – | – | inactive | inactive | – | inactive
C[N+](C)=CCl | – | – | inactive | – | – | inactive | inactive | inactive | inactive | inactive
CC(C)CP(=S)(S)CC(C)C | inactive | inactive | inactive | – | – | inactive | inactive | – | inactive | inactive
CCN(Cc1ccc(Cl)nc1)/C(=C/[N+](=O)[O-])NC | inactive | inactive | inactive | – | – | inactive | inactive | – | inactive | inactive
CCOc1nc(C(Cl)(Cl)Cl)ns1 | inactive | inactive | inactive | – | -11.7% | inactive | inactive | – | inactive | inactive
O=C(Nc1ccccc1)N(Cc1ccc(Cl)cc1)C1CCCC1 | – | inactive | – | 54.5 µM (active) | – | inactive | inactive | inactive | – | 24.5 µM (active)
CCCSP(=S)(OCC)Oc1ccc(Cl)cc1Cl (stereo not given) | – | inactive | – | inactive | 2.16% | inactive | inactive | inactive | inactive | inactive
OC(Cn1cncn1)(c1ccc(F)cc1)c1ccccc1F (stereo not given) | – | inactive | – | – | – | inactive | inactive | inactive | inactive | inactive
CCOP(=S)(OCC)SCSc1ccc(Cl)cc1 | – | inactive | – | – | – | inactive | inactive | inactive | inactive | inactive
COc1cccc2c1cc([N+](=O)[O-])c1c(C(=O)O)cc3c(c12)OCO3 | – | – | inactive | 4.86 µM (active) | -37.1% | inactive | inactive | 54.9 µM (active) | inactive | 2.45 µM (active)
CCCCOP(=O)(O)OCCCC | – | – | – | – | – | inactive | inactive | inactive | – | inactive
CCOC(=O)CP(=O)(OCC)OCC | inactive | inactive | inactive | inactive | – | inactive | inactive | – | inactive | inactive
Clc1cccc(N2CCNCC2)c1 | – | – | inactive | – | – | inactive | inactive | inactive | inactive | inactive
